Source: PubChem BioAssay AID2283302 (EPA ToxCast)
Inconclusive results are not listed. The source made the active and inactive calls. Rule for the calls: active = hit-call score of the fitted dose curve at least 0.9, where 1 is the maximum; inconclusive = response in the unintended direction; inactive = score below 0.9.

molecular target: rat Gamma-HydroxyButyrate Receptor (GHB), Tspan17 (gene 306771) (UniProt Q4V8E0); assay: NVS_GPCR_rGHB: NovaScreen (NVS) G Protein-Coupled Receptor Assay for rat Gamma-HydroxyButyrate Receptor (GHB)
Sequence (Q4V8E0 whole entry, looked up): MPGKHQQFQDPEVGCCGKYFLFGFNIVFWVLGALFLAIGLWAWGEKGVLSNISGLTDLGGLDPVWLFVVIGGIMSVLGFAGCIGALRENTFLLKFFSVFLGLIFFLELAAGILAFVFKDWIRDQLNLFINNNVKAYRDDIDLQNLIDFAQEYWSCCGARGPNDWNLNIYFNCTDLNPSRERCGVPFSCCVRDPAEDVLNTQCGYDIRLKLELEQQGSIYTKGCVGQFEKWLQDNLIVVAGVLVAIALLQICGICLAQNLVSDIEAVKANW
Method: NVS_GPCR_rGHB is a biochemical, single-readout assay that uses extracted gene-proteins from Rat forebrain in a tissue-based cell-free assay. Measurements were taken 1 hour after chemical dosing in a 48-well plate.NVS_GPCR_rGHB is one of one assay component(s) measured or calculated from the NVS_GPCR_rGHB assay. It is designed to make measurements of radioligand binding, a form of binding reporter, as detected with scintillation counting signals by Filter-based radiodetection technology.Data from the assay component NVS_GPCR_rGHB was analyzed into 1 assay endpoint. This assay endpoint, NVS_GPCR_rGHB, was analyzed in the positive analysis fitting direction relative to DMSO as the negative control and baseline of activity. Using a type of binding reporter, loss-of-signal activity can be used to understand changes in the binding as they relate to the gene Tspan17. Furthermore, this assay endpoint can be referred to as a primary readout, because the performed assay has only produced 1 assay endpoint. To generalize the intended target to other relatable targets, this assay endpoint is annotated to the gpcr intended target family, where the subfamily is metabotropic glutamate receptor.
Binding assays used specific radioligands (tritiated, iodinated) with non-radioactive competitive displacement ligands in agonist or antagonist protocols (as indicated) and various reference compounds and inhibitors to titrate specific binding to receptors and transporters. Most enzyme assays (CYPs, kinases, phosphatases, proteases, HDACs) used recombinant protein and specific substrates (fluorescence mostly, some colorimetric and radioactive) and inhibitors, followed by a biochemical separation of substrate and product. All assays for the biochemical HTS were initially run in duplicate at a single concentration (10 uM for CYP450 assays and 25 uM for all others). Assay-chemical combinations meeting a pre-defined threshold (e.g., 30% inhibition and other criteria defined below) were then run in singleton concentration-response format with maximum concentration of 20 uM for CYPs and 50 uM for all others. Each assay was run with positive and negative controls, and concurrent controls on every plate. The follow-up (secondary) screen tested active chemical-pairs in concentration series, as well as a few additional assays not tested in the primary screen, some selected negative inactives, and several cases re-run in the concentration series for confirmatory purposes.

Row | Compound | outcome | AC50
1 | O=C(O)c1cccc(N(Cc2cccnc2)c2ccc(OC(F)F)c(OC(F)F)c2)c1 | inactive | –
2 | COC(=O)CSc1cc(N=c2sc(=O)n3n2CCCC3)c(F)cc1Cl | inactive | –
3 | Cn1c(=O)cc(Oc2ccc(F)cc2F)c2cnc(NCC(C)(C)O)nc21 | – | 0.166 µM (active)
4 | Cc1cccc(Nc2cc(Cl)nc(SCC(=O)O)n2)c1C | – | 19.2 µM (active)
